PubChem BioAssay (EPA / NIEHS)
Results filed as inconclusive are left out. Active and inactive are the calls of the source. How the source made its calls: active means hit-call score of the fitted dose curve at least 0.9, where 1 is the maximum; inconclusive means response in the unintended direction; inactive means score below 0.9.

Tests used:
[1] = molecular target: rat Somatostatin Receptor (SST), Sstr1 (gene 25033) (UniProt P28646); test: NVS_GPCR_rSST: NovaScreen (NVS) G Protein-Coupled Receptor Assay for rat Somatostatin Receptor (SST) (AID 2283314)
Procedure, shortened: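 Single-concentration duplicate screen (25 uM), then concentration-response up to 50 uM for chemicals passing a threshold such as 30% inhibition. Membranes came from rat forebrain. Binding was measured 1 h post-dose by filter radiodetection and scintillation, relative to DMSO.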

[2] = molecular target: Voltage-dependent N-type calcium channel subunit alpha-1B (Rattus norvegicus) (UniProt Q02294); test: NVS_IC_rCaChN: NovaScreen (NVS) Ion Channel Assay for rat Calcium Channel, Type N (CaChN) (AID 2283317)
Adra2b (gene 24174) = Adra2b (gene 24174) (UniProt P19328); test: NVS_GPCR_rmAdra2B: NovaScreen (NVS) G Protein-Coupled Receptor Assay for hybird cells Adrenergic, Alpha 2B Receptor (Adra2B) (AID 2283306)
Procedure, shortened: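 Compounds screened first at 25 uM in duplicate, with actives followed up in concentration-response; specific radioligand displacement from hybrid neuroglioma/blastoma cell membrane preparations measured by filter scintillation counting after 1 h, normalized to DMSO.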

[3] = molecular target: rat Neurokinin-1 Receptor (NK1), Tacr1 (gene 24807) (UniProt P14600); test: NVS_GPCR_rNK1: NovaScreen (NVS) G Protein-Coupled Receptor Assay for rat Neurokinin-1 Receptor (NK1) (AID 2283309)
Procedure, shortened: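 Competitive radioligand binding to NK1 in rat submaxillary membranes, 1 h incubation, filtration and scintillation read-out. Compounds first screened at 25 uM in duplicate, then concentration-response for actives; signal loss relative to DMSO.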

[4] = molecular target: rat Glutamate Metabotropic Receptor 5 (MGluR5), Grm5 (gene 24418) (UniProt P31424); test: NVS_GPCR_rmMGluR5: NovaScreen (NVS) G Protein-Coupled Receptor Assay for rat Glutamate Metabotropic Receptor 5 (MGluR5) (AID 2283307)
Procedure, shortened: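 Compounds first screened in duplicate at 25 uM, then in concentration series up to 50 uM if over threshold. Radioligand displacement on rat whole-brain membranes, filtration and scintillation counting after 1.5 h; binding loss relative to DMSO.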

[5] = molecular target: rat Gamma-Aminobutyric Acid Type B Receptor (GABBR), Gabbr1 (gene 81657) (UniProt Q9Z0U4); test: NVS_GPCR_rGABBR: NovaScreen (NVS) G Protein-Coupled Receptor Assay for rat Gamma-Aminobutyric Acid Type B Receptor (GABBR) (AID 2283301)
Procedure, shortened: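 Rat cortical membrane preparation, competitive radioligand binding for 1 h with filtration and scintillation readout. Actives from duplicate single-point 25 uM screening proceeded to concentration series with 50 uM top concentration.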

[6] = molecular target: guinea pig Serotonin, 5-Hydroxytryptamine Receptor 4 (5HT4), HTR4 (gene 100135548) (UniProt O70528); test: NVS_GPCR_g5HT4: NovaScreen (NVS) G Protein-Coupled Receptor Assay for guinea pig Serotonin, 5-Hydroxytryptamine Receptor 4 (5HT4) (AID 2283294)
Procedure, shortened: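 Compounds first screened in duplicate at 25 uM, actives followed up in concentration series. Binding measured as displacement of specific radioligand from guinea pig striatal membranes, 1 h, filter-based scintillation read-out versus DMSO baseline.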

[7] = molecular target: rat Histamine Receptor (H3), Hrh3 (gene 85268) (UniProt Q9QYN8); test: NVS_GPCR_rH3: NovaScreen (NVS) G Protein-Coupled Receptor Assay for rat Histamine Receptor (H3) (AID 2283303)
Procedure, shortened: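 Filter-binding radioligand competition on rat forebrain membranes, 1 h incubation; compounds screened at 25 µM in duplicate and followed in concentration series to 50 µM, loss of bound signal vs DMSO.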

[8] = molecular target: human Neonicotinoid receptor (NNR), CHRNA2 (gene 1135) (UniProt Q15822); test: NVS_LGIC_hNNR_NBungSens: NovaScreen (NVS) Ligand-Gated Ion Channel Assay for human Neonicotinoid receptor (NNR) (AID 2283313)
Procedure, shortened: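 Compounds first screened in duplicate at 25 uM, then actives re-tested in single-replicate dose series up to 50 uM. Binding measured as displacement of specific radioligand from neuroblastoma membrane receptors after 2 h, scintillation read on filters.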

[9] = molecular target: rat Neurokinin-3 Receptor (NK3), Tacr3 (gene 24808) (UniProt P16177); test: NVS_GPCR_rNK3: NovaScreen (NVS) G Protein-Coupled Receptor Assay for rat Neurokinin-3 Receptor (NK3) (AID 2283310)
Procedure, shortened: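 Filter-based radioligand displacement on rat cortex membrane preparations, read by scintillation 2 h post-dose. Chemicals first tested in duplicate at 25 uM; actives followed up in concentration series with a 50 uM maximum.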

[10] = molecular target: rat Serotonin, 5-Hydroxytryptamine Receptor (5HT), Non-Selective Binding, Htr1a (gene 24473) (UniProt P19327); test: NVS_GPCR_r5HT_NonSelective: NovaScreen (NVS) G Protein-Coupled Receptor Assay for rat Serotonin, 5-Hydroxytryptamine Receptor (5HT), Non-Selective Binding (AID 2283295)
Procedure, shortened: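 Rat cortex membrane preparation incubated 1 h with radioligand and test chemical; bound radioactivity counted after filtration. Screening began in duplicate at 25 uM with concentration-series follow-up; fitting relative to DMSO.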

[11] = molecular target: rat Adrenergic, Alpha 1A Receptor (Adra1A), Adra1a (gene 29412) (UniProt P43140); test: NVS_GPCR_rAdra1A: NovaScreen (NVS) G Protein-Coupled Receptor Assay for rat Adrenergic, Alpha 1A Receptor (Adra1A) (AID 2283296)
Procedure, shortened: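 Filter radiodetection after 1 h competitive binding on CEC-pretreated rat cortical membranes. Duplicate single-point screening at 25 uM; active chemicals retested across concentration series.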

[12] = test system: rat Adrenergic, Alpha 1B Receptor (Adra1B), gene 24173; test: NVS_GPCR_rAdra1B: NovaScreen (NVS) G Protein-Coupled Receptor Assay for rat Adrenergic, Alpha 1B Receptor (Adra1B) (AID 2283297)
Procedure, shortened: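 Filter-binding radioligand competition on membranes from rat liver, read after 1 h by scintillation counting. Single-concentration duplicate screen at 25 uM, followed by concentration-response on actives, normalised to DMSO.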

[13] = molecular target: rat Adrenergic Receptor, Beta (Adrb), Non-selective Binding, Adrb1 (gene 24925) (UniProt P18090); test: NVS_GPCR_rAdrb_NonSelective: NovaScreen (NVS) G Protein-Coupled Receptor Assay for rat Adrenergic Receptor, Beta (Adrb), Non-selective Binding (AID 2283298)
Procedure, shortened: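 Rat cortical membranes incubated 1 h with beta-adrenergic radioligand and test chemical; bound ligand measured by filtration and scintillation counting. Screen at 25 uM duplicate, then concentration series with 50 uM maximum; loss of signal versus DMSO.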

[14] = molecular target: rat Adrenergic Receptor, Alpha 2 (Adra2), Non-selective Binding, Adra2a (gene 25083) (UniProt P22909); test: NVS_GPCR_rAdra2_NonSelective: NovaScreen (NVS) G Protein-Coupled Receptor Assay for rat Adrenergic Receptor, Alpha 2 (Adra2), Non-selective Binding (AID 2283299)
Procedure, shortened: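 Filter-based scintillation counting of radioligand binding to rat cortical membrane receptors, measured 1.25 hours post-dosing; loss of signal versus DMSO indicates displacement. Initial single-concentration duplicate at 25 uM, then concentration series.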

[15] = molecular target: rat Opioid Receptor, Non-selective Sodium (Na+) Binding, Oprm1 (gene 25601) (UniProt P33535); test: NVS_GPCR_rOpiate_NonSelectiveNa: NovaScreen (NVS) G Protein-Coupled Receptor Assay for rat Opioid Receptor, Non-selective Sodium (Na+) Binding (AID 2283311)
Procedure, shortened: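 Filtration radioligand binding on rat forebrain membrane preparations, read 1.5 h after dosing. Single-concentration 25 µM primary screen in duplicate, followed by singleton concentration series to 50 µM max for actives; DMSO baseline.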

[16] = molecular target: rat Neonicotinoid receptor (NNR), Chrna7 (gene 25302) (UniProt Q05941); test: NVS_LGIC_rNNR_BungSens: NovaScreen (NVS) Ligand-Gated Ion Channel Assay for rat Neonicotinoid receptor (NNR) (AID 2283315)
Procedure, shortened: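 Rat cortical membrane preparation incubated 2.5 h with tritiated or iodinated radioligand and test chemical. Bound radioactivity was filtered and counted by scintillation, and displacement was analysed against DMSO.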

[17] = molecular target: rat Vasopressin 1 Receptor (V1), Avpr1a (gene 25107) (UniProt P30560); test: NVS_GPCR_rV1: NovaScreen (NVS) G Protein-Coupled Receptor Assay for rat Vasopressin 1 Receptor (V1) (AID 2283316)
Procedure, shortened: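 Concentration-response up to 50 uM for chemicals passing a threshold such as 30% inhibition in an initial duplicate 25 uM screen. Displacement of radioligand from rat liver membranes measured after 1.5 h by filtration and scintillation.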

[18] = molecular target: rat Corticotropin Releasing Factor Receptor (CRF), Crhr1 (gene 58959) (UniProt P35353); test: NVS_GPCR_rCRF: NovaScreen (NVS) G Protein-Coupled Receptor Assay for rat Corticotropin Releasing Factor Receptor (CRF) (AID 2283300)
Procedure, shortened: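 Single-concentration (25 uM, duplicate) radioligand binding on rat cortical membrane preparations, counted by scintillation after 2 h. Activity scored as signal loss relative to DMSO negative control.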

[19] = molecular target: Metabotropic glutamate receptor 1 (Rattus norvegicus) (UniProt P23385); test: NVS_GPCR_rmMGluR1: NovaScreen (NVS) G Protein-Coupled Receptor Assay for rat Glutamate Metabotropic Receptor 1 (MGluR1) (AID 2283305)
Procedure, shortened: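 Binding to native receptor from rat cerebellum extract, measured as displacement of a radioligand (scintillation counting, filter separation) after 1 hour. Compounds tested at 25 uM in duplicate, then titrated to a 50 uM maximum.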

rat Neurokinin-3 Receptor (NK3), Tacr3 (gene 24808), sequence (P16177 whole entry, looked up): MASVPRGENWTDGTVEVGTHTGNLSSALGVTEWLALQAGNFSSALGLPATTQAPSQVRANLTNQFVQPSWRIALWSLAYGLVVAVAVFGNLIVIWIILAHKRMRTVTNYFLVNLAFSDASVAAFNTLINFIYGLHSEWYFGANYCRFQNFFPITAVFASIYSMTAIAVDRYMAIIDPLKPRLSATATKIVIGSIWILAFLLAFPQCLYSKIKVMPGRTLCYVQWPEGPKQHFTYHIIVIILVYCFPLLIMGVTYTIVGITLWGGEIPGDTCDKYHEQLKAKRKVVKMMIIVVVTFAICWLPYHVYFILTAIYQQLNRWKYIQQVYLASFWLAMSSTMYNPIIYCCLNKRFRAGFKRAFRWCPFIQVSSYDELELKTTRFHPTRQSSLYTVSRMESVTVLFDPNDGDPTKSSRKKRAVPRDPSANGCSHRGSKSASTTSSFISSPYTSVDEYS
rat Opioid Receptor, Non-selective Sodium (Na+) Binding, Oprm1 (gene 25601), sequence (P33535 whole entry, looked up): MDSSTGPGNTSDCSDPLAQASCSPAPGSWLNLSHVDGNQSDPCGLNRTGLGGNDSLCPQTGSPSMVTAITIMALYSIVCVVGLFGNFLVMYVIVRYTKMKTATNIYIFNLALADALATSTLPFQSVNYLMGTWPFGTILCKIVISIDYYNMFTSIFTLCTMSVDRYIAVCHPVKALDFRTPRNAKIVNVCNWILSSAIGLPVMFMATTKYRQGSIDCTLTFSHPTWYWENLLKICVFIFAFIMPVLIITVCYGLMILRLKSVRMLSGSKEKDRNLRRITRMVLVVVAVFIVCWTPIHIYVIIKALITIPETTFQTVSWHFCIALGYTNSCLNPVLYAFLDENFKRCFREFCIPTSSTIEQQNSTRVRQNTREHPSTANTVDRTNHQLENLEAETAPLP
rat Adrenergic, Alpha 1A Receptor (Adra1A), Adra1a (gene 29412), sequence (P43140 whole entry, looked up): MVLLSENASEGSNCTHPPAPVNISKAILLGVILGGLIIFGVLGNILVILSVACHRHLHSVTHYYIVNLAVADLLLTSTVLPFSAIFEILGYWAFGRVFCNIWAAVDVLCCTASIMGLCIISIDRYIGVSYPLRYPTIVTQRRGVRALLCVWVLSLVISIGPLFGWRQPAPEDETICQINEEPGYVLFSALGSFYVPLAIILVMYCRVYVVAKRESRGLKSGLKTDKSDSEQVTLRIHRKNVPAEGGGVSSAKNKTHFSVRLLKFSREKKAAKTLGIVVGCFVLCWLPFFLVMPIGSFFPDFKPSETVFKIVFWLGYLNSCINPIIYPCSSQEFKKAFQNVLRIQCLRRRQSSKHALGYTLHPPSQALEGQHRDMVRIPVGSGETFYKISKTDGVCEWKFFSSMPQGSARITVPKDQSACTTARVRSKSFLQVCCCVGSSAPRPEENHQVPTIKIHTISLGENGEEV
rat Neurokinin-1 Receptor (NK1), Tacr1 (gene 24807), sequence (P14600 whole entry, looked up): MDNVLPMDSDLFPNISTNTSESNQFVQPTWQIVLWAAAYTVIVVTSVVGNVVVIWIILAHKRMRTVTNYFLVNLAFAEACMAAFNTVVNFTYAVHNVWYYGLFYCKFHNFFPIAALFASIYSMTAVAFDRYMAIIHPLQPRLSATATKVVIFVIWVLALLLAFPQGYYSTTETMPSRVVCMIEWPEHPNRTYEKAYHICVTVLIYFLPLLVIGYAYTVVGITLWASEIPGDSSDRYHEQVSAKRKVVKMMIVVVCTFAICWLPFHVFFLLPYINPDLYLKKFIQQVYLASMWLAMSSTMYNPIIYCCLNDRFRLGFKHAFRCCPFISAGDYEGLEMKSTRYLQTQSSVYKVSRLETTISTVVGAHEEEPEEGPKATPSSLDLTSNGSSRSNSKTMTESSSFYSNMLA
rat Adrenergic Receptor, Beta (Adrb), Non-selective Binding, Adrb1 (gene 24925), sequence (P18090 whole entry, looked up): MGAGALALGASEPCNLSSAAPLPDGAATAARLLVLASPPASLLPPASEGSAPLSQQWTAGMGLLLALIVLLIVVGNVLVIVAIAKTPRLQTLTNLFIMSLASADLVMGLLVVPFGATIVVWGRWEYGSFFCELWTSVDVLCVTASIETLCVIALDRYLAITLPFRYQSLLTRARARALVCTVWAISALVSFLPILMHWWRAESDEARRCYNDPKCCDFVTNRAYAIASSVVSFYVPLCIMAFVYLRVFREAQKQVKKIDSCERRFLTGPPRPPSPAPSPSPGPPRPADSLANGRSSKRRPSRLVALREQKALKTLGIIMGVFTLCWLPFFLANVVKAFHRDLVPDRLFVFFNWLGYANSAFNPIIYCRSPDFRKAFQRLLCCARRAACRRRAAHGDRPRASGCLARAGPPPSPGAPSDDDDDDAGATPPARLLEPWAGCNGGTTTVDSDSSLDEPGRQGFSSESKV
rat Adrenergic Receptor, Alpha 2 (Adra2), Non-selective Binding, Adra2a (gene 25083), sequence (P22909 whole entry, looked up): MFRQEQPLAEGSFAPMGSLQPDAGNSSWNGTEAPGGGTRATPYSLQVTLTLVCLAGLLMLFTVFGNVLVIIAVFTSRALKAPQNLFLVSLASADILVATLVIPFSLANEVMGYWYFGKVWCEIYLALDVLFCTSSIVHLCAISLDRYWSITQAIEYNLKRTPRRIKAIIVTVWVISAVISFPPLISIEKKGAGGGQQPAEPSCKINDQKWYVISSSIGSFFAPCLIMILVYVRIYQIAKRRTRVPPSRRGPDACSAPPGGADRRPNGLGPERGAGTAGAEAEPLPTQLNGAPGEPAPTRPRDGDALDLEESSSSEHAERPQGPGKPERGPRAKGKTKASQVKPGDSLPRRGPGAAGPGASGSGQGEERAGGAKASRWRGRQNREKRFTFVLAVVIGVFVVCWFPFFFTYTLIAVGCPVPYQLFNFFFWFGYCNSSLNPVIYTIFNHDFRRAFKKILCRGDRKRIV
Adra2b (gene 24174), sequence (P19328 whole entry, looked up): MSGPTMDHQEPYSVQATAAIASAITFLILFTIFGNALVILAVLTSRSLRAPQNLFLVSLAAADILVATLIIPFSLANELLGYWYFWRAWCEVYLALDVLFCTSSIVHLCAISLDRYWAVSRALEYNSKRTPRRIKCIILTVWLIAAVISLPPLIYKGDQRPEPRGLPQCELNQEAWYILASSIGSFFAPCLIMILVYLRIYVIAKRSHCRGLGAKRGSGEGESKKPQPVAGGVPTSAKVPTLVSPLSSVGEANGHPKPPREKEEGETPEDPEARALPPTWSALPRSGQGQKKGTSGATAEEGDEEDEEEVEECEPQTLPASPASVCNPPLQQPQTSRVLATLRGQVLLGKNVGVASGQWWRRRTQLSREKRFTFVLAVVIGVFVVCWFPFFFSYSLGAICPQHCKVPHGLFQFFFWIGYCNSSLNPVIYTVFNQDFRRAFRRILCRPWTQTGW
guinea pig Serotonin, 5-Hydroxytryptamine Receptor 4 (5HT4), HTR4 (gene 100135548), sequence (O70528 whole entry, looked up): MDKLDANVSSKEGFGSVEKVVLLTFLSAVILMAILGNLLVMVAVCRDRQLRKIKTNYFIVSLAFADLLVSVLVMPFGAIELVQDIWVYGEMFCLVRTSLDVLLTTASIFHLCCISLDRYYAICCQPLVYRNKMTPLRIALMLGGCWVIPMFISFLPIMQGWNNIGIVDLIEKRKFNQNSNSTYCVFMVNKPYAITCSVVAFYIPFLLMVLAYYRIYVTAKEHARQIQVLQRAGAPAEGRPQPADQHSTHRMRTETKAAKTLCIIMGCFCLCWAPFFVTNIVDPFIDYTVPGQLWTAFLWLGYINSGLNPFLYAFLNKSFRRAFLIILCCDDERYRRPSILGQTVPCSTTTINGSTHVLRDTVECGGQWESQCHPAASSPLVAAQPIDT
rat Histamine Receptor (H3), Hrh3 (gene 85268), sequence (Q9QYN8 whole entry, looked up): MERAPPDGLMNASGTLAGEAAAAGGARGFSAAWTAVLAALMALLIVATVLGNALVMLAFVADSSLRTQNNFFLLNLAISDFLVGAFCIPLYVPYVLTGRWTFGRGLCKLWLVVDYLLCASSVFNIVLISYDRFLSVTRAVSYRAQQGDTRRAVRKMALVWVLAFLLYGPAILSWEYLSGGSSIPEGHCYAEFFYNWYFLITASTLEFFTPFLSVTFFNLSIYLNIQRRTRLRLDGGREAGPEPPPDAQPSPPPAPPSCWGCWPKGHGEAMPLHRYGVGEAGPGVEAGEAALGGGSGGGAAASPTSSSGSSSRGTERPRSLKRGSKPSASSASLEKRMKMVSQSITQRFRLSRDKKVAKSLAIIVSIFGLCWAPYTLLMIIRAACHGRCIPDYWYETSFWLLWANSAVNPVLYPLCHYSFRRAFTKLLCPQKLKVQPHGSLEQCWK
rat Gamma-Aminobutyric Acid Type B Receptor (GABBR), Gabbr1 (gene 81657), sequence (Q9Z0U4 whole entry, looked up): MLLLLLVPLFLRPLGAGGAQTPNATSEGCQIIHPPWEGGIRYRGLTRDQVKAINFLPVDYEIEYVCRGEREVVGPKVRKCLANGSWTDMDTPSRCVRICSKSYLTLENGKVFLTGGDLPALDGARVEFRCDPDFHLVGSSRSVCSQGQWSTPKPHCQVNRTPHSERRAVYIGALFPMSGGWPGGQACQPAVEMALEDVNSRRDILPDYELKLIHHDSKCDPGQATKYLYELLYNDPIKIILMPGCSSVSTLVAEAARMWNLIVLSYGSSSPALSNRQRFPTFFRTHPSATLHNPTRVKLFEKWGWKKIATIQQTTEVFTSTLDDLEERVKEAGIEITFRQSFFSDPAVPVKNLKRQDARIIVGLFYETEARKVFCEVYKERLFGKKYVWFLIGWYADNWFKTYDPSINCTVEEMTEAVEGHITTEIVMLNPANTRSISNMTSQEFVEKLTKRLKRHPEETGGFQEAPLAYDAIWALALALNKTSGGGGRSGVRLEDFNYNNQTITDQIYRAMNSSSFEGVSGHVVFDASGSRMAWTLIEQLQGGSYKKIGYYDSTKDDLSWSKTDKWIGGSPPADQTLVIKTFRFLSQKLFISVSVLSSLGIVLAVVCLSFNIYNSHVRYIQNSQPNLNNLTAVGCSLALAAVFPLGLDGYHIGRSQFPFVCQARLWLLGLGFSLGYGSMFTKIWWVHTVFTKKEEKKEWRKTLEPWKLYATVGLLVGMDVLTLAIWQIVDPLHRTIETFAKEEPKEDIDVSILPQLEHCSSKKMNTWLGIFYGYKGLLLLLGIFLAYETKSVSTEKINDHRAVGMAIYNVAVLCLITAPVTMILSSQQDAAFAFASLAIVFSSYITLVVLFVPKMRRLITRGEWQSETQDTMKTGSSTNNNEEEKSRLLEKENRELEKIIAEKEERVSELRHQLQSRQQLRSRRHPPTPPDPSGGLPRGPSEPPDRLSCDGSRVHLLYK

CS(=O)(=O)NC(=O)c1cc(Oc2ccc(C(F)(F)F)cc2Cl)ccc1[N+](=O)[O-]
AC50 [1]: 1.38 µM (active)
outcome [2]: inactive

CC(C)(C)C(O)(CCc1ccc(Cl)cc1)Cn1cncn1 (stereo not given)
outcome (Adra2b (gene 24174)): inactive
AC50 [3]: 12.9 µM (active)

Cn1cc(-c2ccccc2)c(=O)c(-c2cccc(C(F)(F)F)c2)c1
outcome [4]: inactive

ClCCOCCCl
outcome [5]: inactive

O=C(Oc1ccc(Br)cc1)N1CCN2CCC1CC2
AC50 [6]: 14.8 µM (active)
AC50 [7]: 0.851 µM (active)
outcome (Adra2b (gene 24174)): inactive
AC50 [8]: 8.47 µM (active)

CC(C)(C)OOC(=O)c1ccccc1
outcome [7]: inactive
outcome [3]: inactive

N#CC(Br)Br
outcome [9]: inactive

CCOC(=O)[C@]1(c2ccccc2)Oc2ccccc2[C@@H]1N
AC50 [6]: 4.94 µM (active)
AC50 [10]: 2.49 µM (active)
AC50 [11]: 0.38 µM (active)
AC50 [12]: 0.456 µM (active)
AC50 [13]: 2.61 µM (active)
AC50 [14]: 3.76 µM (active)
AC50 [7]: 10.2 µM (active)
AC50 (Adra2b (gene 24174)): 1.76 µM (active)
AC50 [15]: 21.3 µM (active)
outcome [8]: inactive
AC50 [16]: 25 µM (active)

C1=Cc2cccc3cccc1c23
AC50 [17]: 1.11 µM (active)

CCCCCOC(=O)c1ccccc1C(=O)OCCCCC
outcome [6]: inactive

CCC[CH2][Sn]([Cl])([CH2]CCC)[CH2]CCC
AC50 [6]: 3 µM (active)
AC50 [10]: 12 µM (active)
AC50 [11]: 11.3 µM (active)
AC50 [12]: 3.87 µM (active)
AC50 [13]: 25 µM (active)
AC50 [14]: 2.98 µM (active)
AC50 [18]: 3.75 µM (active)
AC50 [7]: 15.2 µM (active)
AC50 [19]: 2.5 µM (active)
outcome (Adra2b (gene 24174)): inactive
AC50 [4]: 25 µM (active)
AC50 [9]: 1.43 µM (active)
AC50 [15]: 8.92 µM (active)
outcome [1]: inactive
outcome [2]: inactive

CC(C)COC(=O)c1ccccc1C(=O)OCC(C)C
outcome [6]: inactive

Cc1ccc(N)c(N)c1
outcome [6]: inactive

[Cl-].[Cl-].[Hg+2]
AC50 [6]: 7.68 µM (active)
AC50 [11]: 12.1 µM (active)
AC50 [12]: 3.96 µM (active)
AC50 [13]: 35.7 µM (active)
AC50 [14]: 6.48 µM (active)
AC50 [5]: 18.4 µM (active)
AC50 [7]: 24.6 µM (active)
AC50 [19]: 14 µM (active)
AC50 (Adra2b (gene 24174)): 6.72 µM (active)
AC50 [3]: 14.2 µM (active)
AC50 [9]: 12.9 µM (active)
AC50 [15]: 16.7 µM (active)
